hcDAF12 agonist – activates DAF-12 receptor from parasite H. contortus. 370,000 tested, 1.4% active. activation, % at 6.8 µM. AID 652067. HEK293 hcDAF-12 lit1-tk-luc reporter, luminescence; 0% DMSO, 100% Δ7-dafachronic acid;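 active = activation above the mean of all tested compounds plus 3 SD, cut at about 5.5% in these data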;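 note: 100% = response to 3 µM Δ7-dafachronic acid high control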
DAX1 inh-1 – inhibitors of DAX1 repression of SF-1 activated StAR promoter; HEK293T StAR-luciferase reporter, SF-1/DAX-1 repression relief; AID 652010; inhibition, % at 6.8 µM; 370,000 tested, 1.1% active;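 active = inhibition above the mean over all tested compounds plus 3 SD, cut at about 3.6% in these data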;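 note: 0% = DAX-1 cells with DMSO and 100% = cells lacking DAX-1 with DMSO; higher inhibition means more luminescence from relief of DAX-1 repression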
ssDAF12 agonist – activates DAF-12 receptor from parasite S. stercoralis | HEK293 ssDAF-12/GRIP1 lit1-tk-luc reporter, luminescence; % of 3 µM dafachronic acid response | activation, % at 6.8 µM | 370,000 tested, 1% active | AID 652126;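 active = activation above the mean over all tested compounds plus 3 SD, cut at about 0.9% in these data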;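 note: 0% = DMSO-only wells and 100% = 3 µM delta7-dafachronic acid wells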
hgDAF12 agonist – activates the H. glycines DAF-12 receptor ligand-binding domain; HEK293 GAL4-hgDAF12 UAS-luciferase reporter, agonist luminescence; normalized to butyrate control; activation, % at 6.8 µM; 370,000 tested, 1.8% active;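 active = activation above a cutoff set at the mean of all screened compounds plus 3 SD, cut at about 10% in these data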;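 note: 0% = DMSO wells and 100% = sodium butyrate wells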
DAX1 inh-2 – inhibits human nuclear receptor DAX1; P51843; HEK293 Gal4-DAX1 luciferase reporter, luminescence; inhibition, % at 6.75 µM; 340,000 tested, 0.99% active; AID 504766;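 active = inhibition above the mean over all tested compounds plus 3 SD, cut at about 4.2% in these data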;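 note: 0% = DAX1-transfected cells with DMSO and 100% = empty-vector control cells with DMSO; inhibition shows as a rise in luminescence from relieved DAX1 repression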
Target sequence (P51843 207-470 limits assumed): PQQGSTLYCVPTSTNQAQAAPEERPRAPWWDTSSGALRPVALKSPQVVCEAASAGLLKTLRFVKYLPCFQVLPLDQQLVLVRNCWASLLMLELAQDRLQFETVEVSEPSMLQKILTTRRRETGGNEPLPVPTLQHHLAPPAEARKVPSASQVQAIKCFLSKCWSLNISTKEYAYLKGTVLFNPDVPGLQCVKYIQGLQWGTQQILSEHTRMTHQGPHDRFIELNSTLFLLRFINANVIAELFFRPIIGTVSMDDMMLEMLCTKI
* hit, by the source's call; · = no result given. Sampled rows, rich in hits. Any-hit rate of the full collection: about 4.1%.

SMILES | hcDAF12 agonist | DAX1 inh-1 | ssDAF12 agonist | hgDAF12 agonist | DAX1 inh-2
COc1ccc2cc(-c3cc(C(=O)OCC(=O)NC4CCS(=O)(=O)C4)c4ccccc4n3)ccc2c1 (centres undefined) | 4.4 | 4.4* | 0.4 | 15.4* | -0.8
Cc1cc(/C=C2\SC(=S)NC2=O)c(C)n1-c1cccc(O)c1 | 4.8 | 3.5 | 0.0 | 6.9 | 5.3*
COc1ccc2c(c1)CC(C)C/C2=N\NC(=O)c1ccco1 (centres undefined) | 3.5 | 2.5 | 0.5 | 10.3 | 2.4
COc1ccccc1C1=NOC(CN2C(=O)c3ccccc3S2(=O)=O)C1 (centres undefined) | 2.2 | 2.7 | -0.8 | 9.8 | 4.0
O=C1CCNc2c(Cl)cccc21 | 2.1 | 0.2 | -0.1 | 1.1 | 0.2
CCCCn1c(N)c(N(CCOC)C(=O)c2ccc(Br)o2)c(=O)[nH]c1=O | -0.8 | -0.2 | -0.4 | 2.6 | -0.9
CCOc1ccccc1C(=O)Nc1ccccc1-c1ccccc1 | 5.7* | 0.1 | -1.2 | -1.1 | 0.5
CCOc1ccc2nc(NC(=O)CN3CCN(CC)CC3)sc2c1 | 0.1 | 0.1 | -0.9 | 4.4 | -0.1
CC(NC(=O)c1cc2ccccn2n1)c1ccccc1 (centres undefined) | -0.9 | 0.1 | -0.5 | 2.9 | ·
COc1ccc(-c2nc(-c3ccc(O)cc3O)cs2)cc1OC | -0.4 | 2.0 | -1.8 | 12.3* | -0.3
CC1CN/C(=C\C(=O)c2ccc(Cl)cc2)C(=O)N1 (centres undefined) | 4.8 | 3.5 | 0.7 | 12.2* | 1.4
C=CCN1C(=O)/C(=C/c2ccc(OC)cc2)S/C1=N/c1nccs1 | -0.3 | -0.2 | -1.9 | 0.5 | 0.1
C#CCNC(=O)C[C@H]1C[C@@]2(C(=O)OC)C(=C[C@H](COCc3ccccc3)O[C@@H]2C)N(CCC2=CCCCC2)C1=O | -1.2 | -0.3 | -1.2 | -2.3 | ·
Cc1ccccc1-c1nc(CS(=O)(=O)CC(=O)N2CCN(C)CC2)c(C)o1 | 0.2 | -0.2 | -1.1 | 0.1 | -0.4
CCCN1CCN(CCCNC(=O)c2cc3c(=O)[nH]c4ccc(C)cc4c3s2)CC1 | -0.6 | 1.7 | -0.2 | -0.5 | 6.4*
COc1ccc(CCN(C)C(=O)CCc2nnc(-c3ccccc3)o2)cc1OC | 4.0 | 1.3 | 0.2 | 11.2* | 2.4
CCCC(=O)n1nc(-c2ccc(C)cc2)nc1NCc1ccco1 | 1.1 | 1.6 | -1.2 | 12.7* | 1.1
O=C(COc1ccccc1C(=O)c1cnn(-c2ccccc2)c1)Nc1ccc2ccccc2c1 | 2.9 | 1.9 | 1.3* | 11.2* | 1.2
O=C(NCc1cccnc1)O[C@H]1CC[C@@]23CCCN2C(=O)CCC[C@H]3C1 | -0.1 | · | -0.8 | -1.0 | ·
Cc1cc(Br)c2nc(-c3ccc(Cl)cc3)c(Cc3cccc(Cl)c3)n2c1 | 2.8 | -0.2 | 0.0 | 3.6 | ·
COCCNc1nc2cc(-c3ccc(C)cc3)sc2c(=O)n1C | 2.7 | 3.8* | 1.0* | 12.3* | ·
Cc1ccc(N2C(=O)[C@@H]3[C@H](C2=O)[C@H]2C=CC=NN2[C@@H]3C(=O)Nc2ccccc2)cc1 | 2.9 | 0.4 | 1.2* | 1.6 | -2.4
CCc1ccc(Nc2ncc3c(n2)CC(C)CC3=O)cc1 (centres undefined) | 1.2 | 3.8* | -0.2 | 10.0 | 0.8
CC(C)Cc1cc(C(=O)NCc2cccnc2)no1 | 0.7 | 2.5 | -0.7 | 9.9 | 2.0
CC(C)c1[nH]nc2c1C(c1ccccc1)N(Cc1ccccc1)C2=O (centres undefined) | -0.4 | 0.2 | -1.1 | -3.0 | ·
SMILES | hcDAF12 agonist | DAX1 inh-1 | ssDAF12 agonist | hgDAF12 agonist | DAX1 inh-2
COC(=O)c1ccccc1NC(=O)c1c(Br)cnn1C | 0.9 | -0.1 | -1.1 | 1.8 | 0.7
CCn1c(CC(=O)Nc2ccc(F)cc2)nnc1SCC(=O)NC1CCCC1 | 0.6 | 0.0 | -1.3 | -1.6 | 4.8*
O=C(CCc1nc(-c2cccs2)no1)Nc1cnc2ccccc2c1 | 0.7 | 0.2 | 1.7* | -2.3 | -0.8
CC(=O)c1ccc2noc(-c3ccc(Cl)cc3)c2c1 | 1.7 | -0.2 | -1.2 | 0.0 | -0.5
CCCc1nc2nc(C)c(NS(=O)(=O)c3ccc(CC(C)C)cc3)c(=O)n2[nH]1 | 0.4 | 0.0 | -1.2 | 1.7 | 4.3*
C[C@@H](CO)N(Cc1cn(Cc2ccccc2)nn1)S(=O)(=O)c1ccccc1Br | -2.0 | -0.4 | -1.2 | 0.3 | ·
CC(C)c1ccc(NC(=O)c2ccccc2NC(=O)C2CCCCC2C(=O)O)cc1 (centres undefined) | -0.2 | 1.5 | 0.9 | 8.6 | 5.4*
